For 103 molecules, AC50 and activity, negative = inhibition results are on record in PubChem BioAssay AID1851 (National Center for Advancing Translational Sciences (NCATS), 2009).

“And” between values parts separate entries of the source, which are not always exact repeats. Identical values can stand only once. About 5,700 (36%) of roughly 16,000 compounds were called active. About 24% were inconclusive and are not listed. Some of the results follow. Unmarked numbers belong to inactive results. Calls come from the whole dose curve; as a rule, active = well fitted curve in the direction sought with a large enough effect; inconclusive = small, poorly fitted or top-dose-only effect, or effect the other way; inactive = no such curve, though single readings can be large or run the other way.
% is set by controls: 0 for no effect and ±100 for the full control effect.

In this experiment the target is Cytochrome P450 1A2 (Homo sapiens) (UniProt P05177). Briefly: Cytochrome panel assay with activity outcomes. As to conditions: recombinant CYP, pro-luciferin dealkylation, luminescence, p450-cyp1a2; series mostly up to 57.1 µM.
Sequence of Cytochrome P450 1A2 (Homo sapiens) (P05177 whole entry, looked up): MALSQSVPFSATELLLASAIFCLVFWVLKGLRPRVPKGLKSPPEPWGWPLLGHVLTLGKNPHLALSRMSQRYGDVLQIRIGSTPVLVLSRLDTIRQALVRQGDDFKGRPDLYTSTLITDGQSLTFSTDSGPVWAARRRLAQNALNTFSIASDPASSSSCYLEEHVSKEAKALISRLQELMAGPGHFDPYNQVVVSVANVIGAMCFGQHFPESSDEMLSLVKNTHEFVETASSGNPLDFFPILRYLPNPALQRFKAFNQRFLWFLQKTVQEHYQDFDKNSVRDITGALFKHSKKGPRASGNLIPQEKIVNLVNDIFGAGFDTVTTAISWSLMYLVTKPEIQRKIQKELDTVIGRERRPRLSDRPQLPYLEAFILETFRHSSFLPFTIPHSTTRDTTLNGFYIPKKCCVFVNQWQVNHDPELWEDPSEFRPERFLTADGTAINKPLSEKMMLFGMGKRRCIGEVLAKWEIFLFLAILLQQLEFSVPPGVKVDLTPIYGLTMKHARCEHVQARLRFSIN
As usually defined, the AC50 is the concentration at which the activity in the assay is half-maximal. Take `COC(=O)\C(C(C)=O)=C(/C=C/C=C/C=C/N(C)C)N(C)C`: the AC50 result was “inactive”. On to `N=C(N)[C@H](N=Nc1ccccc1)C(N)=O`, for which the AC50 was 0.794 µM (active). Turning to `CCn1c(C)c(/C=N/Nc2nc3ccccc3s2)c2ccccc21`, the AC50 was 2.51 µM (active). The same measure, in the same setting: in the case of `C[C@@H](C(=O)Nc1ccc2ccccc2c1)[C@H]1C[C@]1(C)[C@H](NS(=O)(=O)c1ccc2ccccc2c1)c1ccccc1` it was “inactive”; in that of `Clc1ccccc1-c1nc(NCCN2CCOCC2)c2ccccc2n1`, 12.6 µM (active); in that of `Cc1cccc(CNc2ncnc3ccc(-c4ccc(C(=O)N(C)C)cc4)cc23)c1`, 15.8 µM (active). `COc1ccc(CN(C(=O)Cc2cccs2)C(C(=O)NC2CCCC2)c2ccncc2)cc1` (stereo not drawn): the AC50 result is “inactive”. As for `CCCc1cc(=O)oc2cc(OCc3cc(OC)c(OC)c(OC)c3)c(Cl)cc12`, the AC50 result was “inactive”. With `CCNc1ncc2nc(-c3ccc(OC)cc3)c(=O)n(-c3ccc(OC)cc3)c2n1`, the AC50 entry is “inactive”. The same measure, in the same setting: in the case of `CC(=O)N1N=C(c2cccc([N+](=O)[O-])c2)OC1c1ccc(Cl)cc1Cl` (stereo not drawn) it was 2.51 µM (active); in that of `Cc1cccc(-c2nnc(SCc3ccccc3)o2)c1`, 14.1 µM (active). On to `Cc1cc(=O)oc(C)c1C(=O)Nc1ccc(Cl)cn1`, for which the AC50 result was “inactive”. `Cc1cccc(CSc2cccc3cccnc23)c1`: the AC50 is 2 µM (active).

Regarding `N#Cc1cccc(-c2nc(NCCN3CCOCC3)c3ccccc3n2)c1`, the concentration at half-maximal activity (AC50) is 1 µM (active). `COc1c2c(nc3ccccc13)O[C@H]([C@@](C)(O)CO)C2`: the AC50 was 12.6 µM (active). Regarding `CCCC1(C(=O)OC)C=C2C(=C(c3ccccc3)C(=O)C2C)CN1` (stereo not drawn), the AC50 was 15.8 µM (active). Take `Cc1ccc(CS(=O)(=O)CCC(=O)N2CCOCC2)cc1`: the AC50 result is “inactive”.

For the molecule `CSCC[C@H](NC(=O)CC(C)(C)C)c1nc2ccccc2[nH]1`, the AC50 result was “inactive”.

`Cn1c(=O)c2[nH]c(-c3ccc(S(=O)(=O)O)cc3)nc2n(C)c1=O`: the AC50 entry is “inactive”.

With `CCOc1cc(CNCCO)c(Cl)cc1OCC(=O)NCCc1ccccc1`, the AC50 was 6.31 µM (active). As for `COc1cc2c(c(O)c1OC)C(=O)C(OC)CCC2` (stereo not drawn), the AC50 is 12.6 µM (active). As to `Cc1cc(C)nc(NC(=O)c2cccc([N+](=O)[O-])c2C)n1`, the AC50 result was “inactive”.

Take `CCC/C=C(\CCC)C(NC(=O)c1ccc(C(F)(F)F)cc1)c1ccc(C(F)(F)F)cc1` (stereo not drawn): the AC50 result is “inactive”. As for `COc1ccccc1CNCCCCCCNCCCCCCCCNCCCCCCNCc1ccccc1OC`, the AC50 entry was “inactive”. The same measure, in the same setting: as for `Cc1cccc(/C(N)=N/OC(=O)CCCN2C(=O)c3ccccc3C2=O)c1`, the figure is 15.8 µM (active); as for `CN(C)CC[C@@H](c1ccccc1)c1ccccn1`, “inactive”. Turning to `Cc1nc(-c2c(C(F)(F)F)noc2-c2ccc(O)cc2O)cs1`, the AC50 is 12.6 µM (active). Turning to `COc1cc2c3c(c1OC)C1(C=CC(=O)C=C1)CC3N(C(=O)c1ccccc1)CC2` (stereo not drawn), the AC50 entry was “inactive”. As for `C#CCCCO/N=C1/C[C@@H](O)[C@@H](O)[C@@H]2[C@@H]3C(=O)N([C@@H](C)c4ccccc4)C(=O)[C@H]3CC[C@H]12`, the activity, negative = inhibition was 0.735% [at 11.4 µM]. In the case of `CCOC(=O)Nc1ccc2c(c1)N(C(=O)CCN1CCN(C)CC1)c1ccccc1S2`, the AC50 result was “inactive”.

Turning to `CN(Cc1ccco1)c1ccnc(-c2cccc(C#N)c2)n1`, the AC50 is 0.398 µM (active). For `CCC(=O)Nc1ccc(C(=O)NNC(=O)c2cccs2)cc1`, the AC50 result was “inactive”. For `C=CCSc1nc(C)cc(/C=C\c2ccccc2)c1C#N`, the AC50 was 2.51 µM (active).

Turning to `CN(C)CCC=C1c2ccccc2C=Cc2ccccc21`, the AC50 entry is “inactive”. Same read-out and setting: as for `NC(N)=NC(=O)c1nc(Cl)c(N2CCCCCC2)nc1N`, the figure is 1 µM (active); as for `COc1ccc2c(c1[N+](=O)[O-])CCC/C2=N/OC(=O)c1cccc2ccccc12`, 0.794 µM (active). For the molecule `C=CCOc1ccc(CNC(C)(C)CO)cc1OCC`, the AC50 entry is “inactive”. Still for that read-out and setting: in the case of `O=c1c(Cc2ccccc2)c(O)nc2n1CCS2` it was “inactive”. For the molecule `O=C(NCc1ccco1)C(c1ccccc1)N(C(=O)Cc1cccs1)c1ccccc1F` (stereo not drawn), the AC50 entry is “inactive”. Consider `O=C(N[C@@]1(C(=O)O)C[C@@H]1c1ccccc1)c1ccccc1`, for which the activity, negative = inhibition is 2.45% [at 11.4 µM].

In the case of `COC(=O)c1ccccc1OCC(=O)N1CCN(c2ccc(OC)cc2)CC1`, the AC50 result is “inactive”. `C[C@@H](C(=O)O)c1ccc(C[C@@H]2CCCC2=O)cc1`: the AC50 entry is “inactive”.

`CCOc1ccc(-c2nn(-c3ccccc3)cc2/C=C(\C#N)S(=O)(=O)c2ccccc2)cc1C`: the concentration at half-maximal activity (AC50) is 1 µM (active). Take `CCn1c(=O)c2c(nc3n2CCS3)n(C)c1=O`: the AC50 entry was “inactive”. In the case of `c1ccc(C[C@@H](Nc2cccnc2)c2ccccc2)cc1`, the AC50 was 0.2 µM (active). Take `Cc1cc(Cl)ccc1OCC(=O)NCc1ccncc1`: the AC50 is 1.12 µM (active). Regarding `CN(C)Cc1cc(Cl)c(O)c(CN(C)C)c1`, the activity, negative = inhibition was -10.7% [at 11.4 µM]. Still for that read-out and setting: in the case of `c1ccc2c(c1)C(=Nc1ccc(N=C3c4ccccc4-c4ccccc43)cc1)c1ccccc1-2` it was -19.6% [at 2.29 µM]. With `O=C1[C@@H]2[C@H]3[C@H](O)[C@H](O)C/C(=N/OC[C@@H](O)COCc4ccco4)[C@@H]3CC[C@H]2C(=O)N1c1ccc(F)cc1F`, the activity, negative = inhibition is -10.4% [at 11.4 µM]. As for `C/C(Cl)=C/CSc1nnc2n(N)c(=O)c3ccccc3n12`, the AC50 was 11.2 µM (active).

As to `O=C(Oc1ccccc1)N1CCC2(CCCN(c3ccc(-c4ccccc4)cc3)C2)CC1`, the AC50 result was “inactive”. Same read-out and setting: as for `O=[n+]1c2c(n([O-])c3cc(F)c(F)cc31)CCCC2`, the figure is 14.1 µM (active); as for `COc1ccc2[nH]cc(CCNc3nc(-c4cccnc4)nc4ccccc34)c2c1`, 0.501 µM (active). In the case of `CCN(CC)C(=O)N1CCN(C)CC1`, the AC50 entry was “inactive”. In the case of `O=c1c(-c2ccc(O)cc2)coc2cc(O)ccc12`, the AC50 was 15.8 µM (active). On to `N#Cc1c(-c2ccccc2)ccnc1Oc1ccccc1`, for which the AC50 was 1.12 µM (active).

As to `CC[C@H](C(=O)c1cccs1)C(O)(C(F)(F)F)C(F)(F)F`, the activity, negative = inhibition is -17.5% [at 2.29 µM]. For `Cn1c(=O)c(-c2ccc(Cl)cc2)nc2cnc(OCc3ccccc3)nc21`, the AC50 was 0.794 µM (active).

For `NC(=O)C1(N2CCCCC2)CCN(C(=O)c2ccc(-n3cnnn3)cc2)CC1`, the AC50 result is “inactive”. On the same count and under the same terms, as for `COCCn1c(=O)c(-c2ccc(Cl)cc2)nc2cnc(OC)nc21`, the figure is 0.398 µM (active); as for `CN(C)c1ncnc2ccc(-c3ccoc3)cc12`, 0.794 µM (active); as for `O=c1c2cc(Br)ccc2[nH]c(=S)n1Cc1cccnc1`, 0.251 µM (active). Turning to `COc1cc(CNCc2ccccn2)ccc1OCc1ccc(Cl)cc1Cl`, the AC50 is 0.316 µM (active). For the molecule `O=C(N/N=C/C=C/c1ccc([N+](=O)[O-])cc1)c1cccs1`, the AC50 result is “inactive”.

As for `NS(=O)(=O)c1ccc(NCc2cnc3ccccc3n2)cc1`, the activity, negative = inhibition is -18.2% [at 2.29 µM]. Same read-out and setting: in the case of `CO[C@H]1COC(=O)[C@H]2CCCN2C(=O)C/C=C\[C@@H](C)[C@H](OC)COC(=O)[C@@H](OCc2ccccc2)/C=C\[C@@H]1C` it was -3.46% [at 11.4 µM].

For `Cc1snc(SCC(=O)N/N=C(\N)COc2cccc(C(F)(F)F)c2)c1C#N`, the AC50 is 12.6 µM (active). In the case of `CC(C)=CCC/C(C)=C/CC/C(C)=C/CSc1ccccc1C(=O)O`, the AC50 was 12.6 µM (active).

For the molecule `CNc1cc(OC)c(C(=O)N[C@@H]2CCN(Cc3ccccc3)[C@H]2C)cc1Cl`, the AC50 was 31.6 µM (active).

In the case of `CCc1nc(SCC(=O)NCCc2ccccc2)c2oc3ccccc3c2n1`, the AC50 is 1.58 µM (active). Regarding `Cc1cnc(CNc2ncnc3ccc(-c4ccccc4Cl)cc23)cn1`, the AC50 is 6.31 µM (active). Take `COc1cc(/C=C(\C#N)C(=O)c2ccc(O)c(O)c2)cc(I)c1O`: the AC50 is 15.8 µM (active). `CC[n+]1c(P(=O)([O-])c2ccccc2)[nH]c2ccccc21`: the AC50 entry was “inactive”. Regarding `Cc1cc(C(=O)Nc2c(C)n(C)n(-c3ccccc3)c2=O)c2ccccc2n1`, the AC50 entry was “inactive”. Turning to `Cc1ccc(N=Cc2cc(C)n(C3CCCC3)c2C)cc1`, the AC50 was 10 µM (active). The same measure, in the same setting: as for `Nc1c2c(nc3ccccc13)CCCC2`, the figure is 3.16 µM (active) and 794 nM (active) and 501 nM (active). Regarding `Cc1ccccc1CSc1nnc(-c2cccs2)n1Cc1ccco1`, the AC50 was 4.47 µM (active). `Cc1cc(C)cc(N2C(=O)CC(Sc3nnnn3-c3ccccc3)C2=O)c1` (stereo not drawn): the AC50 result was “inactive”.

For the molecule `CN(C)CCNS(=O)(=O)N(C)C`, the activity, negative = inhibition was -3% [at 11.4 µM]. As for `COc1cccc([C@H]2Oc3ccc(OC)cc3/C(=N\O[C@@H]3O[C@H](COC(C)=O)[C@H](OC(C)=O)[C@H](OC(C)=O)[C@H]3OC(C)=O)[C@@H]2O)c1`, the activity, negative = inhibition was 2.78% [at 11.4 µM].

For the molecule `c1cnc(N2CCN(Cc3ccc4c(c3)OCO4)CC2)nc1`, the AC50 is 6.31 µM (active) and 3.16 µM (active) and 2 µM (active). With `C[C@@H]1Cc2ccccc2N1NC(=O)c1ccc(Cl)c(S(N)=O)c1` (stereo partly drawn), the activity, negative = inhibition is -11.4% [at 25.6 µM]. Regarding `CC(C)n1nnnc1SCC(=O)NCCc1ccccc1`, the AC50 is 12.6 µM (active).

In the case of `C=CCN(CC=C)C(=O)C(=O)c1cc(C)n(-c2ccc([N+](=O)[O-])cc2)c1C`, the AC50 result is “inactive”.

Consider `C[N+](C)(C)CCOC(N)=O`, for which the AC50 entry is “inactive”. Take `O=C(Oc1ccccc1[N+](=O)[O-])c1cccnc1`: the AC50 was 20 µM (active). Regarding `C[N+]1(C)CCC(OC(=O)C(c2ccccc2)c2ccccc2)CC1`, the AC50 result is “inactive”. Still for that read-out and setting: in the case of `O=C(CSc1nnc(CNc2ccccc2)o1)N1CCCc2ccccc21` it was 12.6 µM (active); in that of `Oc1ccc([C@@H]2CNCCc3c2cc(O)c(O)c3Cl)cc1`, “inactive”; in that of `Clc1cccc(Nc2ncnc3ccc(Br)cc23)c1`, 0.562 µM (active). Take `COc1ccc2[nH]cc(CCNc3ncnc4ccc(-c5ccoc5)cc34)c2c1`: the AC50 is 0.316 µM (active).

Turning to `Cc1cccc(C(=O)c2ccccc2C(=O)O)c1O`, the AC50 result was “inactive”. With `Cc1ccc(S(=O)(=O)N(C)c2cc(S(=O)(=O)N3CCC(C)CC3)c(C)cc2C)cc1`, the AC50 entry was “inactive”. For the molecule `O=C(c1ccncc1)N1CCC[C@@]2(CCN(c3ccccc3)C2)C1`, the AC50 result was “inactive”.

As for `O=S(=O)(c1ccc(F)cc1)N1CCCC(CO)C1` (stereo not drawn), the AC50 result was “inactive”. Consider `CN1CCN(c2nc3cc(C(F)(F)F)ccc3n3cccc23)CC1`, for which the AC50 was 200 nM (active) and 39.8 nM (active).

On to `CC(=O)OCc1c(C(F)(F)F)nn(C)c1Sc1ccccc1`, for which the AC50 is 15.8 µM (active). Same read-out and setting: as for `COc1cccc(N(CC(=O)Nc2cccc(C(C)=O)c2)S(C)(=O)=O)c1`, the entry is “inactive”; as for `Cc1cc([N+](=O)[O-])ccc1NCc1ccccc1`, 2.82 µM (active). Turning to `N[C@@H]1CONC1=O`, the AC50 entry is “inactive”. Still for that read-out and setting: in the case of `Cc1cccc(Nc2ccccc2C(=O)OCC(=O)N(C)C2CCS(=O)(=O)C2)c1C` (stereo not drawn) it was “inactive”; in that of `CCCC[C@@H]1C[C@H]1C(NC(=O)c1ccccc1)c1ccc(Cl)cc1` (stereo partly drawn), 1 µM (active); in that of `CCCCNC(=O)NS(=O)(=O)c1ccc(C(=O)OC(C)C)o1`, “inactive”.
